Experimental data as given in PubChem BioAssay (EPA / NIEHS).
Results filed as inconclusive are left out. Calls of active or inactive are those of the source. Rule for the calls, unless noted: active = hit-call score of the fitted dose curve at least 0.9, where 1 is the maximum; inconclusive = response in the unintended direction; inactive = score below 0.9.

How the values were obtained:
[1] = read-out: Glyceraldehyde-3-phosphate dehydrogenase (Homo sapiens) (UniProt P04406); assay: CLD_GAPDH_24hr: CellzDirect (CLD) Gene Expression Assay for Baseline Control (Glyceraldehyde 3-phosphate dehydrogenase) at 24 hours (AID 2283692)
Procedure, shortened: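 GAPDH baseline-control readout: qNPA chemiluminescent mRNA signal in human primary hepatocytes harvested 24 h after daily dosing, normalised to 0.2% DMSO with positive fitting direction; cytotoxicity annotated by phase-contrast morphology.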

[2] = read-out: alkyl and aryl transferase (GSTA2), GSTA2 (gene 2939); assay: CLD_GSTA2_24hr: CellzDirect (CLD) Gene Expression Assay for alkyl and aryl transferase (GSTA2) at 24 hours (AID 2283693)
Procedure, shortened: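 GSTA2 transcript levels were quantified by quantitative nuclease protection assay in primary human hepatocytes 24 h after daily dosing with fresh solutions at multiple concentrations; 0.2% DMSO vehicle as baseline, cytotoxicity flagged morphologically.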

[3] = read-out: ABC Transporter (ABCB1), ABCB1 (gene 5243); assay: CLD_ABCB1_48hr: CellzDirect (CLD) Gene Expression Assay for ABC Transporter (ABCB1) at 48 hours (AID 2283695)
Procedure, shortened: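 ABCB1 mRNA was measured by quantitative nuclease protection assay (chemiluminescence) 48 h after dosing. Human hepatocyte cultures from two separate donors received fresh dosing solutions daily for two days, with 0.2% DMSO as vehicle. Positive-direction fit against DMSO.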

[4] = read-out: Cytochrome P450 3A4 (Homo sapiens) (UniProt P08684); assay: CLD_CYP3A4_48hr: CellzDirect (CLD) Gene Expression Assay for xenobiotic metabolism (CYP3A4) at 48 hours (AID 2283698)
Procedure, shortened: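 CYP3A4 induction read by qNPA chemiluminescence after 48 h, with fresh dosing solutions on consecutive days, in cultured human hepatocytes (two donors). Vehicle 0.2% DMSO as baseline; microscopy-based cytotoxicity annotated yes/no alongside data.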

[5] = read-out: Cytochrome P450 2B6 (Homo sapiens) (UniProt P20813); assay: CLD_CYP2B6_48hr: CellzDirect (CLD) Gene Expression Assay for xenobiotic metabolism (CYP2B6) at 48 hours (AID 2283699);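 note: actives raise transcript level above DMSO so potency reflects induction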
Procedure, shortened: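 CYP2B6 transcript induction, read by quantitative nuclease protection (S1 digestion, chemiluminescent detection) 48 h after dosing, is fitted upward against 0.2% DMSO. Cultured human liver primary cells, two donor preparations, received fresh chemical daily over multiple concentrations.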

[6] = read-out: Cytochrome P450 2C19 (Homo sapiens) (UniProt P33261); assay: CLD_CYP2C19_48hr: CellzDirect (CLD) Gene Expression Assay for xenobiotic metabolism (CYP2C19) at 48 hours (AID 2283700);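 note: fitted upward so actives raise CYP2C19 mRNA above the 0.2% DMSO vehicle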
Procedure, shortened: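 CYP2C19 mRNA induction read by chemiluminescent quantitative nuclease protection assay after 48 h, with fresh compound added daily for two days to cultured human liver hepatocytes. Activity fitted upward against 0.2% DMSO vehicle.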

[7] = read-out: Cytochrome P450 2C9 (Homo sapiens) (UniProt P11712); assay: CLD_CYP2C9_48hr: CellzDirect (CLD) Gene Expression Assay for xenobiotic metabolism (CYP2C9) at 48 hours (AID 2283701; active = hit-call score of the fitted dose curve at least 0.9, where 1 is the maximum; inactive = score below 0.9)
Procedure, shortened: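 mRNA level measured by quantitative nuclease protection (S1 digestion, chemiluminescent detection) in lysates of human primary hepatocytes exposed 48 h with daily re-dosing. Induction fitted positively versus 0.2% DMSO; morphology-based cytotoxicity flagged yes/no.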

[8] = read-out: xenobiotic metabolism (CYP1A2), CYP1A2 (gene 1544); assay: CLD_CYP1A2_48hr: CellzDirect (CLD) Gene Expression Assay for xenobiotic metabolism (CYP1A2) at 48 hours (AID 2283703)
Procedure, shortened: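 Cytotoxicity was flagged yes/no from morphology, while CYP1A2 transcript induction was detected by qNPA chemiluminescence after a 48-hour exposure. Human primary hepatocyte cultures from separate donors received fresh dosing solutions daily over two days, with 0.2% DMSO as vehicle and baseline.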

[9] = read-out: xenobiotic metabolism (CYP1A1), CYP1A1 (gene 1543); assay: CLD_CYP1A1_48hr: CellzDirect (CLD) Gene Expression Assay for xenobiotic metabolism (CYP1A1) at 48 hours (AID 2283705)
Procedure, shortened: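 CYP1A1 transcript measured by quantitative nuclease protection (chemiluminescent) 48 h after two daily treatments of human hepatocyte cultures, versus 0.2% DMSO. Morphology-based cytotoxicity flags accompany data; two donor preparations used.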

[10] = read-out: alkyl and aryl transferase (GSTA2), GSTA2 (gene 2939); assay: CLD_GSTA2_48hr: CellzDirect (CLD) Gene Expression Assay for alkyl and aryl transferase (GSTA2) at 48 hours (AID 2283708);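 note: active means mRNA induction above DMSO vehicle baseline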
Procedure, shortened: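 GSTA2 mRNA quantified by qNPA chemiluminescence in human primary hepatocyte lysates after 48 h of daily fresh chemical dosing. Increases fitted against 0.2% DMSO vehicle baseline; cytotoxicity from morphology annotated yes/no.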

[11] = read-out: glucuronosyltransferase (UGT1A1), UGT1A1 (gene 54658); assay: CLD_UGT1A1_48hr: CellzDirect (CLD) Gene Expression Assay for glucuronosyltransferase (UGT1A1) at 48 hours (AID 2283709);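 note: actives increase expression relative to DMSO so potency refers to induction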
Procedure, shortened: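 Quantitative nuclease protection assay (chemiluminescent) for UGT1A1 mRNA at 48 h in human hepatocyte cultures from two donors, redosed daily with fresh solutions. Induction fitted relative to 0.2% DMSO; phase-contrast morphology annotated cytotoxicity.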

[12] = read-out: HMG-CoA synthase (HMGCS2), HMGCS2 (gene 3158); assay: CLD_HMGCS2_48hr: CellzDirect (CLD) Gene Expression Assay for HMG-CoA synthase (HMGCS2) at 48 hours (AID 2283711)
Procedure, shortened: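 mRNA induction read by qNPA chemiluminescence, 48 h after dosing. Cultured primary human liver cells (two donor preparations) received fresh compound daily over two days against 0.2% DMSO vehicle; morphology-based cytotoxicity noted alongside.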

[13] = STM_H9_OrnithineISnorm_perc: Stemina devTOX quickPredict H9 human embryonic stem cell (hESC)-based Assay for Ornithine (ORN) Metabolite Biomarker, Normalized (AID 2283712; active = hit-call score of the fitted dose curve at least 0.9, where 1 is the maximum; inactive = score below 0.9;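 note: ornithine released into spent medium during last day measured by mass spectrometry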)
Procedure, shortened: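 UPLC-HRMS readout: endogenous ornithine EIC area / 13C-ORN internal standard, then % of 0.1% DMSO median. H9 hESCs (pluripotent), 72h exposure, re-dosed with fresh media q24h; last 24-h spent media, deproteinized in 40% acetonitrile.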

[14] = read-out: sulfotransferase (SULT2A), SULT2A1 (gene 6822); assay: CLD_SULT2A_24hr: CellzDirect (CLD) Gene Expression Assay for sulfotransferase (SULT2A) at 24 hours (AID 2283694);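 for AC50: potency for increased SULT2A1 mRNA level as induction over DMSO baseline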
Procedure, shortened: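 mRNA is measured by qNPA: probe hybridisation, S1 nuclease digestion, chemiluminescence, in lysates from human primary hepatocytes harvested 24 h after daily dosing. Vehicle was 0.2% DMSO. Phase-contrast microscopy flagged cytotoxicity (yes/no).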

[15] = read-out: glucuronosyltransferase (UGT1A1), UGT1A1 (gene 54658); assay: CLD_UGT1A1_24hr: CellzDirect (CLD) Gene Expression Assay for glucuronosyltransferase (UGT1A1) at 24 hours (AID 2283696)
Procedure, shortened: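 UGT1A1 transcript induction was measured by quantitative nuclease protection assay (chemiluminescence) in human hepatocyte cultures 24 h after daily fresh dosing, with 0.2% DMSO as vehicle and baseline.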

[16] = CLD_ACTIN_48hr: CellzDirect (CLD) Gene Expression Assay for Baseline Control (Actin) at 48 hours (AID 2283702)
Procedure, shortened: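 Background-control actin mRNA read by qNPA chemiluminescence at 48 h. Human hepatocyte cultures from two donors received fresh multi-concentration chemical doses daily for two days; 0.2% DMSO served as vehicle baseline.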

[17] = read-out: organic anion transporter (SLCO1B1), SLCO1B1 (gene 10599); assay: CLD_SLCO1B1_48hr: CellzDirect (CLD) Gene Expression Assay for organic anion transporter (SLCO1B1) at 48 hours (AID 2283707)
Procedure, shortened: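 SLCO1B1 transcript quantified by qNPA with chemiluminescent readout after 48 h of once-daily chemical exposure. Cultured human primary hepatocytes came from two donors, with 0.2% DMSO vehicle; positive-direction fitting against DMSO, cytotoxicity flagged by morphology.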

[18] = read-out: sulfotransferase (SULT2A), SULT2A1 (gene 6822); assay: CLD_SULT2A_48hr: CellzDirect (CLD) Gene Expression Assay for sulfotransferase (SULT2A) at 48 hours (AID 2283710);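 note: hits raise SULT2A1 transcript above the 0.2% DMSO vehicle baseline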
Procedure, shortened: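 SULT2A1 transcript measured by qNPA chemiluminescence in human primary hepatocyte cultures after 48 h, with fresh dosing solutions on two consecutive days; gain-of-signal fitting against 0.2% DMSO vehicle; cytotoxicity annotated from phase-contrast morphology.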

Measured: AC50

Chain of Cytochrome P450 3A4 (Homo sapiens) (P08684 whole entry, looked up): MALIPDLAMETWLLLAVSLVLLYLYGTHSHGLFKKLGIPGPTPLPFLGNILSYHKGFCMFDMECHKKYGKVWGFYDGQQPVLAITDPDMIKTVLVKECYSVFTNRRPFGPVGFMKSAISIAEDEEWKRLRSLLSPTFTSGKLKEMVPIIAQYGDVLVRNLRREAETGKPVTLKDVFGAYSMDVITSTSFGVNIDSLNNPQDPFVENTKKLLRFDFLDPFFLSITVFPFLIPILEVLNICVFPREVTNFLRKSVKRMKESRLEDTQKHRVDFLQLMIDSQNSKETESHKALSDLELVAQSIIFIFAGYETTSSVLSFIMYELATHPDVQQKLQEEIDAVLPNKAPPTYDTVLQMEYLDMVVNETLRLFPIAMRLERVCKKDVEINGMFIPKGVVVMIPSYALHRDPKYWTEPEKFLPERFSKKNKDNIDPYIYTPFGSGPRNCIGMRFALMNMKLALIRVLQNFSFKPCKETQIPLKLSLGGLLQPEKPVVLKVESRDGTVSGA
Chain of Cytochrome P450 2C19 (Homo sapiens) (P33261 whole entry, looked up): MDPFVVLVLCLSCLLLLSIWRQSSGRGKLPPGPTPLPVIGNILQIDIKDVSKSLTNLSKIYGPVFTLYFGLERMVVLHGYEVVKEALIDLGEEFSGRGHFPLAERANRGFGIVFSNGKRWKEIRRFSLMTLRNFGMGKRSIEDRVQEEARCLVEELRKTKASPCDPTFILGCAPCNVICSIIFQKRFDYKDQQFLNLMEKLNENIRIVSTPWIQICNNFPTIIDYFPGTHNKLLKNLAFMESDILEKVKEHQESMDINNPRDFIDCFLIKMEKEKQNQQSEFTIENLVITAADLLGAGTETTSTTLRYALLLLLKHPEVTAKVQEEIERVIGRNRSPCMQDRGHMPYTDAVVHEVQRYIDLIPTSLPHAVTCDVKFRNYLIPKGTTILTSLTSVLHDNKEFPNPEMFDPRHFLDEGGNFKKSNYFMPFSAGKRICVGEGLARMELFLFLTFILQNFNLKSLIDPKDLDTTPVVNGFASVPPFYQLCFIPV
Chain of Glyceraldehyde-3-phosphate dehydrogenase (Homo sapiens) (P04406 whole entry, looked up): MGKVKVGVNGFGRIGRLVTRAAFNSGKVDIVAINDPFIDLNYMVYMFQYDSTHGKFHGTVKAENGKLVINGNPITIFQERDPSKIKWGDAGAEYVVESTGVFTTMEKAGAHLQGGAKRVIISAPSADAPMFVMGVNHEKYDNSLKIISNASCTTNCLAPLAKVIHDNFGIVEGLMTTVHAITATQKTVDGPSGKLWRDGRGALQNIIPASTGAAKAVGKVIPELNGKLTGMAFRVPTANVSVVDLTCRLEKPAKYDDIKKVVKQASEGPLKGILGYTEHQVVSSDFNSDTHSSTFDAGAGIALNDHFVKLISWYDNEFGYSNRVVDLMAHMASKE

CCCN(CC)CC1COC2(CCC(C(C)(C)C)CC2)O1 (stereo not drawn)
active: [4] 2.82 µM | [8] 0.199 µM | [9] 3.97 µM
not listed: [14] | [15] | [16] | [17] | [18]
inactive: all other assays above

CC1(C)C(C(=O)OC(C#N)c2cccc(Oc3ccccc3)c2)C1(C)C (stereo not drawn)
active: [15] 5.68 µM | [4] 20 µM | [5] 4.06 µM | [11] 5.67 µM
not listed: [1] | [13] | [16] | [17] | [18]
inactive: all other assays above

COCC(=O)N(c1c(C)cccc1C)C(C)C(=O)OC (stereo not drawn)
active: [5] 3.08 µM
inactive: [1] | [2] | [3] | [6] | [7] | [8] | [9] | [11] | [12]

Nc1c(Cl)c(F)nc(OCC(=O)O)c1Cl
active: [4] 0.0004 µM
not listed: [2] | [6] | [10] | [13] | [14] | [15] | [18]
inactive: all other assays above

CS(=O)(=O)c1ccc(C(=O)C2C(=O)CCCC2=O)c([N+](=O)[O-])c1
not listed: [4] | [9] | [14] | [15] | [17]
inactive: all other assays above

CO/N=C(/C1=NOCCO1)c1ccccc1Oc1ncnc(Oc2ccccc2Cl)c1F
active: [5] 1.89 µM | [9] 32.4 µM | [13] 24 µM
not listed: [12] | [14] | [15] | [18]
inactive: all other assays above

CCCC(=NOCC)C1=C(O)CC(CC(C)SCC)CC1=O (stereo not drawn)
active: [4] 20 µM
not listed: [2] | [13] | [14] | [15] | [18]
inactive: all other assays above

CC(C)N1C(=O)c2ccccc2NS1(=O)=O
not listed: [5] | [7] | [13] | [14] | [15]
inactive: all other assays above

Cc1cnc(C2=NC(C)(C(C)C)C(=O)N2)c(C(=O)O)c1 (stereo not drawn)
inactive: [1] | [2] | [14] | [7] | [16] | [8] | [9] | [18]

O=C1C2CC=CCC2C(=O)N1SC(Cl)(Cl)Cl (stereo not drawn)
inactive: [1] | [2] | [5] | [6] | [9] | [17] | [10] | [13]

CCNC(=O)NC(=O)C(C#N)=NOC
inactive: [1] | [4] | [6] | [16] | [8] | [9] | [10] | [11] | [18] | [13]

N#Cc1c(Cl)cccc1Cl
inactive: [1] | [2] | [6] | [7] | [16] | [9] | [10] | [11]
active: [4] 4.83 µM | [5] 1.44 µM

COc1ccc(-c2ccccc2)cc1NNC(=O)OC(C)C
active: [14] 33.5 µM | [8] 0.127 µM | [13] 42.1 µM
not listed: [7] | [15] | [18]
inactive: all other assays above

Nc1cnn(-c2ccccc2)c(=O)c1Cl
inactive: [1] | [4] | [6] | [9] | [17] | [10] | [18]
active: [8] 4.24 µM

CS(=O)(=O)c1cc(C(F)(F)F)ccc1C(=O)c1cnoc1C1CC1
active: [4] 29.1 µM | [5] 9.48 µM | [8] 20 µM | [13] 0.0772 µM
not listed: [6] | [7] | [16] | [18]
inactive: all other assays above
